Data on two molecules can be found in PubChem BioAssay (EPA / NIEHS).

Each structure is given as a SMILES string. Where “and” joins values, the source holds several entries; their conditions need not be identical. Identical values can stand only once. Calls of active or inactive are those of the source. How the source made its calls: active means hit-call score of the fitted dose curve at least 0.9, where 1 is the maximum; inactive means score below 0.9.

Assay [1] can be described thus: BSK_hDFCGF_SRB: Viability Assessment in the BioMAP Diversity Plus: hDFCGF Assay (AID 2283061).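 Further: cells exposed to compound for 24 h before the read.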 The conditions noted are these: primary human foreskin fibroblasts. The method in brief: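 Readout is SRB absorbance at 560 nm, reflecting total protein in parallel cultures of human foreskin fibroblasts harvested 24 h after chemical dosing. Activity was fitted bidirectionally relative to DMSO.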

Read-out in assay [2]: TIMP metallopeptidase inhibitor 1 (TIMP1), TIMP1 (gene 7076)
The experiment in a line: BSK_hDFCGF_TIMP1: BioMAP Diversity Plus: hDFCGF Assay for TIMP metallopeptidase inhibitor 1 (TIMP1) Biomarker Activity (AID 2283062). The conditions noted are these: primary human foreskin fibroblasts; actives raise or lower the signal. The method in brief:
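Human skin fibroblasts (primary), hDFCGF system; compound exposure 24 h; TIMP-1 by ELISA; bidirectional fit vs DMSO negative control; overt cytotoxicity by SRB in parallel wells.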

Read-out in assay [3]: Monokine induced gamma interferon (MIG), CXCL9 (gene 4283)
The assay can be described thus: BSK_hDFCGF_MIG: BioMAP Diversity Plus: hDFCGF Assay for Monokine induced gamma interferon (MIG) Biomarker Activity (AID 2283063). The conditions noted are these: primary human foreskin fibroblasts; actives raise or lower the signal. The method in brief: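 Chemicals were added to primary human foreskin fibroblast cultures, which were sampled 24 h later. MIG levels were then quantified by ELISA and responses fitted in both directions relative to DMSO.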

Read-out in assay [4]: Matrix Metallopeptidase 1 (MMP1), MMP1 (gene 4312)
The assay can be described thus: BSK_hDFCGF_MMP1: BioMAP Diversity Plus: hDFCGF Assay for Matrix Metallopeptidase 1 (MMP1) Biomarker Activity (AID 2283064). The conditions noted are these: primary human foreskin fibroblasts; actives raise or lower the signal. The method in brief:
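hDFCGF primary fibroblasts (human foreskin); chemical added; 24 h; MMP1 by ELISA; bidirectional fit vs DMSO.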

Read-out in assay [5]: Plasminogen activator inhibitor-1 (PAI1), SERPINE1 (gene 5054)
The experiment in a line: BSK_hDFCGF_PAI1: BioMAP Diversity Plus: hDFCGF Assay for Plasminogen activator inhibitor-1 (PAI1) Biomarker Activity (AID 2283066). The conditions noted are these: primary human foreskin fibroblasts; actives raise or lower the signal. The procedure, abridged:
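Human foreskin fibroblasts in the hDFCGF system were dosed with compound for 24 h; PAI-1 was quantified by ELISA. Bidirectional curve fitting used DMSO as negative control and baseline.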

Read-out in assay [6]: Intercellular Adhesion Molecule 1 (ICAM1), ICAM1 (gene 3383)
The assay can be described thus: BSK_KF3CT_ICAM1: BioMAP Diversity Plus: KF3CT Assay for Intercellular Adhesion Molecule 1 (ICAM1) Biomarker Activity (AID 2283067). The conditions noted are these: primary human keratinocytes with fibroblasts; actives raise or lower the signal. The procedure, abridged:
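ICAM-1 levels are measured by ELISA 24 h after dosing a primary human co-culture of keratinocytes and foreskin fibroblasts. Activity in either direction is fitted relative to DMSO vehicle.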

Read-out in assay [7]: Interferon-gamma inducible Protein 10 (IP10), CXCL10 (gene 3627)
The experiment in a line: BSK_KF3CT_IP10: BioMAP Diversity Plus: KF3CT Assay for Interferon-gamma inducible Protein 10 (IP10) Biomarker Activity (AID 2283068). The conditions noted are these: primary human keratinocytes with fibroblasts; actives raise or lower the signal. The procedure, abridged: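 In a primary skin co-culture of keratinocytes and fibroblasts, IP-10 is quantified by ELISA at 24 h after dosing. SRB staining of parallel wells monitors overt toxicity. Curves are fitted both directions against DMSO.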

Assay [8] can be described thus: BSK_KF3CT_SRB: Viability Assessment in the BioMAP Diversity Plus: KF3CT Assay (AID 2283069).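 Further: total protein by sulforhodamine B staining as a cytotoxicity measure; read 24 h after compound addition; fitted for both signal gain and loss against DMSO baseline.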 The conditions noted are these: primary human keratinocytes with fibroblasts. The method in brief:
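Keratinocytes co-cultured with foreskin fibroblasts (human primary); chemical added, 24 h; fix 10% TCA, stain 0.1% SRB, A560. Bidirectional fit vs DMSO.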

Read-out in assay [9]: Interleukin-1 alpha (IL1a), IL1A (gene 3552)
The assay can be described thus: BSK_KF3CT_IL1a: BioMAP Diversity Plus: KF3CT Assay for Interleukin-1 alpha (IL1a) Biomarker Activity (AID 2283070). The conditions noted are these: primary human keratinocytes with fibroblasts; actives raise or lower the signal. The procedure, abridged: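 Chemicals were dosed onto co-cultured human keratinocytes and foreskin fibroblasts, IL-1a was quantified by ELISA at 24 h, and activity was fitted in both directions relative to DMSO controls.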

Read-out in assay [10]: TIMP metallopeptidase inhibitor 2 (TIMP2), TIMP2 (gene 7077)
The assay can be described thus: BSK_KF3CT_TIMP2: BioMAP Diversity Plus: KF3CT Assay for TIMP metallopeptidase inhibitor 2 (TIMP2) Biomarker Activity (AID 2283071). The conditions noted are these: primary human keratinocytes with fibroblasts; actives raise or lower the signal. The procedure, abridged:
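Human primary keratinocyte/foreskin fibroblast co-culture dosed with chemical and sampled at 24 h. TIMP-2 levels quantified by ELISA; bidirectional fitting against DMSO negative control as baseline.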

Read-out in assay [11]: Transforming growth factor beta 1 (TGFb1), TGFB1 (gene 7040)
The assay can be described thus: BSK_KF3CT_TGFb1: BioMAP Diversity Plus: KF3CT Assay for Transforming growth factor beta 1 (TGFb1) Biomarker Activity (AID 2283072). The conditions noted are these: primary human keratinocytes with fibroblasts; actives raise or lower the signal. The procedure, abridged: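 Human keratinocyte plus foreskin fibroblast primary co-culture, dosed with chemical for 24 h. TGF-b1 quantified by ELISA. Activity fitted bidirectionally against DMSO negative control as baseline.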

Read-out in assay [12]: Matrix Metallopeptidase 9 (MMP9), MMP9 (gene 4318)
The assay can be described thus: BSK_KF3CT_MMP9: BioMAP Diversity Plus: KF3CT Assay for Matrix Metallopeptidase 9 (MMP9) Biomarker Activity (AID 2283074).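 On AC50: MMP9 protein level quantified by ELISA in the co-culture.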 The conditions noted are these: primary human keratinocytes with fibroblasts; actives raise or lower the signal. The procedure, abridged:
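Human keratinocyte/foreskin fibroblast co-culture; compound added; 24 h; MMP-9 by ELISA; bidirectional fit vs DMSO baseline.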

Read-out in assay [13]: urokinase plasminogen activator (uPA), PLAU (gene 5328)
The assay can be described thus: BSK_KF3CT_uPA: BioMAP Diversity Plus: KF3CT Assay for urokinase plasminogen activator (uPA) Biomarker Activity (AID 2283075). The conditions noted are these: primary human keratinocytes with fibroblasts; actives raise or lower the signal. The procedure, abridged:
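ELISA readout of uPA, analyzed for signal gain or loss relative to DMSO, from a human primary keratinocyte–foreskin fibroblast co-culture measured 24 h after chemical treatment.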

Read-out in a further assay: CD40, CD40 (gene 958)
The assay can be described thus: BSK_LPS_CD40: BioMAP Diversity Plus: LPS Assay for CD40 Biomarker Activity (AID 2283076). The conditions noted are these: primary human HUVEC with PBMC; actives raise or lower the signal. The method in brief: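 Cells were dosed, incubated 24 h, then assayed for CD40 by ELISA. Gain or loss of signal was analysed relative to DMSO controls. The culture paired human umbilical vein endothelium with peripheral blood mononuclear cells.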

Read-out in assay [14]: E-selectin (Homo sapiens) (UniProt P16581)
The assay can be described thus: BSK_LPS_Eselectin: BioMAP Diversity Plus: LPS Assay for Eselectin Biomarker Activity (AID 2283077). The conditions noted are these: primary human HUVEC with PBMC; actives raise or lower the signal. The procedure, abridged:
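Primary human vascular co-culture (endothelium plus PBMC) was dosed with chemical, then E-selectin quantified by ELISA at 24 h. Endpoint values derive from bidirectional curve fitting relative to DMSO.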

Read-out in assay [15]: Interleukin-8 (IL8), CXCL8 (gene 3576)
The experiment in a line: BSK_LPS_IL8: BioMAP Diversity Plus: LPS Assay for Interleukin-8 (IL8) Biomarker Activity (AID 2283078). The conditions noted are these: primary human HUVEC with PBMC; actives raise or lower the signal. The procedure, abridged: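 Readout is IL-8 by ELISA, taken 24 h after compounds were added to LPS-stimulated endothelial/PBMC co-cultures. Both increases and decreases relative to DMSO control were scored through bidirectional fitting.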

Assay [16] can be described thus: BSK_LPS_SRB: Viability Assessment in the BioMAP Diversity Plus: LPS Assay (AID 2283079).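 Further: total protein by sulforhodamine B absorbance as a cytotoxicity measure; measured one day after compound addition; fitted in both directions against DMSO so loss or gain of signal counts.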 The conditions noted are these: primary human HUVEC with PBMC. The method in brief: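 Readout is SRB absorbance at 560 nm (0.1% stain, TCA-fixed parallel cultures) as a total-protein cytotoxicity measure. Cells: primary human umbilical vein endothelium plus peripheral blood mononuclear cells, 24 h after chemical exposure; DMSO served as baseline.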

Read-out in assay [17]: Interleukin-1 alpha (IL1a), IL1A (gene 3552)
The experiment in a line: BSK_LPS_IL1a: BioMAP Diversity Plus: LPS Assay for Interleukin-1 alpha (IL1a) Biomarker Activity (AID 2283080). The conditions noted are these: primary human HUVEC with PBMC; actives raise or lower the signal. The method in brief: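 ELISA read-out of IL-1 alpha from a human primary vascular co-culture (endothelium plus PBMC) under LPS, sampled 24 hours post-dosing. Activity was fitted in both directions relative to DMSO controls.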

Sequence of E-selectin (Homo sapiens) (P16581 whole entry, looked up): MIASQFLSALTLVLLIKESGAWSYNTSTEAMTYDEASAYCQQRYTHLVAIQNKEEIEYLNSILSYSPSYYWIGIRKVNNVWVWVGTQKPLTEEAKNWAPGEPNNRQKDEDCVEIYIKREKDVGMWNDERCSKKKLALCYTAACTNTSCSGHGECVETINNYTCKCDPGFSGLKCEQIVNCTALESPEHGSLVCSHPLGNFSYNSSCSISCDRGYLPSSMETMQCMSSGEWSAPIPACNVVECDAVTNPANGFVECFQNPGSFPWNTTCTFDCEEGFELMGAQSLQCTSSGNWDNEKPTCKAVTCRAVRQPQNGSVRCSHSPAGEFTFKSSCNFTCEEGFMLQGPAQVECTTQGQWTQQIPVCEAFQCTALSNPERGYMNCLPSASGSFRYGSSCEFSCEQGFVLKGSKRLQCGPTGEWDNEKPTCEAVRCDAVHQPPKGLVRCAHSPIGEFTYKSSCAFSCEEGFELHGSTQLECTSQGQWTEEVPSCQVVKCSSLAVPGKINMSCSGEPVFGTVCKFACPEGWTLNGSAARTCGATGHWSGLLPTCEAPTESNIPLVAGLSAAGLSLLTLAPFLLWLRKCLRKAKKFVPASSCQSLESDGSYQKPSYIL

Regarding `Sc1ccccc1`, the outcome in [1], in [2], in assay [3], in [4], in assay [5] and in assay [6] was inactive. Moreover, the outcome in [7], in assay [8], in assay [9], in assay [10], in assay [11] and in assay [12] was inactive. The outcome in [13] is “inactive”; in the assay with CD40, CD40 (gene 958), “inactive”; in assay [14], “inactive”; in [15], “inactive”; in assay [16], “inactive”; in [17], “inactive”.

One may read the AC50 as the concentration at which the activity in the assay is half-maximal. As for `NS(=O)(=O)C(F)(F)C(F)(F)C(F)(F)C(F)(F)C(F)(F)C(F)(F)C(F)(F)C(F)(F)F`, the AC50 in assay [1] is 26.9 µM (active) and 55 µM (active) and 47.2 µM (active); in assay [2], 34.4 µM (active) and 53.2 µM (active) and 54.7 µM (active); in assay [3] it was 29.4 µM (active) and 9.34 µM (active) and 11 µM (active); in assay [4] it was 30.7 µM (active) and 15.3 µM (active) and 17.5 µM (active); in assay [5], 27.7 µM (active) and 15.4 µM (active) and 21.1 µM (active); in assay [6] it was 32 µM (active) and 43.5 µM (active) and 54 µM (active). Further, the half-maximal activity concentration (AC50) in assay [7] was 13 µM (active) and 32.4 µM (active) and 37.3 µM (active); in assay [8] it was 30.1 µM (active) and 45.6 µM (active) and 21.4 µM (active); in assay [9], 29.4 µM (active) and 43.8 µM (active) and 44.6 µM (active); in assay [10], 26 µM (active) and 40.7 µM (active) and 44.4 µM (active); in [11] it was 9.43 µM (active); in [12], 12.2 µM (active) and 19.9 µM (active) and 20.4 µM (active). For the same molecule, the half-maximal activity concentration (AC50) in [13] is 13.5 µM (active) and 20.9 µM (active) and 21.5 µM (active); in the assay with CD40, CD40 (gene 958), 23.9 µM (active) and 39.6 µM (active) and 39.1 µM (active); in [14], 29.7 µM (active) and 54.3 µM (active) and 58.5 µM (active); in assay [15], 30.1 µM (active) and 45.6 µM (active) and 49.8 µM (active); in assay [16] it was 28.9 µM (active) and 44.6 µM (active) and 44.3 µM (active); in assay [17], 32.1 µM (active) and 48.7 µM (active) and 52.2 µM (active).
